This is part of a sample that, as a whole, favours compounds with a hit. Of some 83,000 tested, about 20% had one in any assay.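 Treatment: one concentration, 48 hours, 96-well format. Scoring: percent growth, with anything below 10 considered active.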 Calls of active or inactive are those of the source.
The molecules below were run on HT29 colon (assay: NCI-60 one-dose screen, 48 h (100 = growth as untreated, 0 = no growth, -100 = all killed)). Conditions: 10 µM unless noted.
Description: Growth inhibition of the HT29 human tumor cell line is measured as a screen for anti-cancer activity. Cells are grown in 96 well plates and exposed to the test compound for 48 hours. Compounds are tested at a single concentration, which is 10^-5 M for most compounds. The reported endpoint is percent growth (GI% or GIPRCNT), where numbers from 0 - 100% represent growth inhibition, and numbers from -100% - 0 represent cell death. For example, a value of 40 represents 60% growth inhibition. A value of 0 means no net growth occurred over the course of the experiment. A value of -40 indicates 40% of cells at the beginning of the experiment died by the end of the experiment. A value of -100 means all cells are dead at the end of the experiment.
NCI-60 Human Tumor Cell Lines Screen was performed using the standard one-dose NCI protocol, which is described in more detail at https://dtp.cancer.gov/discovery_development/nci-60/default.htm.
Compounds with GIPRCNT values below 10 were considered active. Activity score was based on GIPRCNT using the following formula: […]
Score is 0 for GIPRCNT values of 100 or above, 50 for GIPRCNT values of 0, and 100 for GIPRCNT values of -100.

Row | SMILES | growth
1 | Cc1ccc(-n2c(-c3ccccc3)c(-c3ccccc3)c3c(SCC(=O)n4[nH]c(N)cc4=O)ncnc32)cc1 | 94% (inactive)
2 | COc1cc2c(cc1-c1c(C)noc1C)ncc1nc(C3CCCCC3)n(C3CCC(OC(F)F)CC3)c12 (stereo not given) | 19.9% (inactive)
3 | COCN1CCC2N(COC)CCC3N(COC)CCC1N23 (stereo not given) | 105% (inactive)
4 | Cc1cc(=O)oc2c1ccc1oc(C#N)c(C)c12 | 93.4% (inactive)
5 | COc1ccc2c(c1)C(=O)/C(=C/c1cccc(OCC(=O)Nc3nc(C)c(C)s3)c1)O2 | -82.2% (active)
6 | COc1ccc(NC(=O)CSc2nc(C)c(C(C)=O)n2-c2ccc(Cl)cc2)cc1 | 84.2% (inactive)
7 | Cc1occc1-c1n[nH]c(=S)n1N1C(=O)CSC1=S | 105% (inactive)
8 | Cc1cc[c-]cc1.Fc1c[c-]c(-c2ccccn2)c(F)c1.[Pt+2].c1ccc(P(C[PH+](c2ccccc2)c2ccccc2)c2ccccc2)cc1 | 16.9% (inactive)
9 | O=C1c2cccc(NCCN=Cc3cc([N+](=O)[O-])ccc3O)c2C(=O)c2c(NCCN=Cc3cc([N+](=O)[O-])ccc3O)cccc21 | 37.1% (inactive)
10 | CC(=O)c1ccc(NCC(=O)Nc2ccccn2)cc1 | 109% (inactive)
11 | COc1ccc(-c2nc(SCC(=O)Nc3nc(-c4ccccc4)cs3)[nH]c(=O)c2C#N)cc1 | 115% (inactive)
12 | Cc1ccc2nc3ccccc3c(NCc3ccccc3)c2c1 | 11.6% (inactive)
13 | C=CCSc1nc2ccccc2cc1/C=N/O | 92.7% (inactive)
14 | COc1ccc(C2=NN(C(=O)c3cc(OC)c(OC)c(OC)c3)C(c3ccc(Cl)cc3)C2)cc1OC (stereo not given) | 15.2% (inactive)
15 | Cc1ccc2nc(C)c(-c3nnc(SCc4ccc(C#N)cc4)o3)n2c1 | 115% (inactive)
16 | CC(C)CCC[C@@H](C)[C@H]1CC[C@H]2[C@@H](Nc3ccc(O)cc3)CCC[C@]12C | 89.5% (inactive)
17 | O=S(=O)(Nc1cccc(Cl)c1)c1ccc(-c2cnc(C3CC3)o2)cc1 | 3.59% (active)
18 | CN(C)CCC=C1c2ccccc2C(C)(C)c2ccccc21 | 30.5% (inactive)
19 | CC(=O)N1C(=S)NC(=O)C1Cn1c(-c2ccccc2)nc2ccccc21 (stereo not given) | 107% (inactive)
20 | Cc1c2c(c(C)c3c1oc1cc(O)ccc13)C(=O)N(CCN1CCCCC1)C2=O | 61.3% (inactive)

Row | SMILES | growth
21 | CCCCCCCCCCCCCCCCCCOc1ccccc1CC(=O)OCCC[N+](C)(C)C | 40% (inactive)
22 | C[n+]1cc2c3c(ccc2c2ccc4cc5c(cc4c21)OCO5)OCO3 | -84.9% (active)
23 | Cc1c(O)cc(-c2cnc(N/N=C\c3ccc(Cl)cc3)s2)c(O)c1C | 101% (inactive)
24 | O=C(Nc1ccc(Cl)cc1)Nc1ccc(Cl)c(C(F)(F)F)c1 | 18.9% (inactive)
25 | Cc1ccc(NS(=O)(=O)c2ccc3c(c2)C(=O)CC(c2ccc(C(=O)C(C)C)cc2)N3)cc1C (stereo not given) | 91.3% (inactive)
26 | N#Cc1nc2c(S(=O)(=O)c3ccc(Cl)cc3)c(N)n(Nc3cccc(Cl)c3)c2nc1C#N | 69.5% (inactive)
27 | CC(C)(C)c1ccc(/C=C/C(=O)Nc2ccc(O)cc2)cc1 | 18.7% (inactive)
28 | N#C/C(=C\c1ccc(Br)cc1)n1nnc2cc(F)c(F)cc21 | 13.2% (inactive)
29 | COC(=O)[C@H](CSC)N(C)C(=O)[C@@H]1CSSC[C@@H](NC(=O)c2nc3ccccc3cc2O)C(=O)NCC(=O)N1C | 76.1% (inactive)
30 | COc1cccc(Nc2nccc(Nc3ccc4[nH]ncc4c3)n2)c1 | -58.3% (active)
31 | CCOc1ccccc1-c1cc(-c2cccs2)c(C#N)c(=O)[nH]1 | 120% (inactive)
32 | N#Cc1c(N)nc(NCCO)nc1-c1ccc(F)cc1 | 95.9% (inactive)
33 | Cc1ccc(/C=C/c2c(C(=O)/C=C/c3ccc(Cl)cc3)c(C)nc3ccccc23)cc1 | 8.51% (active)
34 | CN(C)CC1C(=O)O[C@H]2[C@H]1CC/C(COC(=O)c1cc3ccccc3[nH]1)=C\CC[C@@]1(C)O[C@@H]21 (stereo not given in full) | -75.7% (active)
35 | C=C1C(=O)O[C@H]2[C@H]1CC/C(COC(=O)C(=O)c1c[nH]c3ccccc13)=C\CC[C@@]1(C)O[C@@H]21 | -55.3% (active)
36 | O=[N+]([O-])c1ccc(N2c3ccncc3Sc3ccncc32)cc1 | 121% (inactive)
37 | CCOC(=O)c1c2c(n3ccc(NC(=O)OC(C)(C)C)cc13)C(=O)c1ncccc1C2=O | -50.9% (active)
38 | Cn1cc(-c2csc(-c3ccccc3)n2)c2cccnc21 | -67.5% [100 µM] (active)
39 | Cc1cccc(Cc2cnc(NC(=O)c3ccc4nnsc4c3)s2)c1 | 82.8% (inactive)
40 | COc1ccc(NC(=O)CSc2nc(C)c(C(C)=O)n2-c2ccc([N+](=O)[O-])cc2)cc1 | 90.8% (inactive)

Reference: PubChem BioAssay (NCI)
